proKLK7 act = proKLK7 zymogen activators, primary screen, biochemical, fluorescence intensity | Kallikrein-7 (Homo sapiens), P49862 | purified proKLK7, EDANS-DABCYL substrate fluorescence; 100% is mature enzyme control, 0% vehicle | activation, % at 7 µM | 370,000 compounds, 0.9% hits | AID 652039, 2013;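 active = activation above the mean of all tested compounds plus 3 SD, computed per campaign excluding outliers beyond control limits, cut at about 13% in these data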
AHR activator = AHR activators, primary screen, cell-based, luminescence, luciferase reporter, human. Aryl hydrocarbon receptor (Homo sapiens), P35869. AHR-responsive luciferase reporter cells. activation, % at 5 µM. 320,000 compounds, 2.5% hits. AID 2796, 2010; in the data active = activation above about 47%;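 note: 0% = vehicle wells and 100% = reference agonist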
GRIN3A LBD mod = binders of NR3A ligand-binding domain, primary screen, biophysical, differential scanning fluorimetry, uHTS | Glutamate receptor ionotropic, NMDA 3A (GRIN3A) ligand-binding domain | NR3A LBD differential scanning fluorimetry, Tm shift; 0% = protein alone, 100% = glycine-bound protein | Tm shift relative to glycine control, % at 25 µM | 340,000 compounds, 2.5% hits | AID 1259313, 2017;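 active = melting temperature shift of at least 10% of the positive control shift, at one fixed dose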
ADAM17 inh = ADAM17 inhibitors, primary screen, biochemical, QFRET; Disintegrin and metalloproteinase domain-containing protein 17 (Homo sapiens), P78536; recombinant ADAM17, EDANS/DABCYL FRET peptide cleavage; inhibition, % at 6.95 µM; 370,000 compounds, 0.83% hits;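 active = inhibition above the mean of compounds lying between control limits plus 3 SD, set per campaign, cut at about 8.5% in these data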;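 note: 0% = DMSO-only wells as the low control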
Target sequence (P78536 215-824 limits assumed): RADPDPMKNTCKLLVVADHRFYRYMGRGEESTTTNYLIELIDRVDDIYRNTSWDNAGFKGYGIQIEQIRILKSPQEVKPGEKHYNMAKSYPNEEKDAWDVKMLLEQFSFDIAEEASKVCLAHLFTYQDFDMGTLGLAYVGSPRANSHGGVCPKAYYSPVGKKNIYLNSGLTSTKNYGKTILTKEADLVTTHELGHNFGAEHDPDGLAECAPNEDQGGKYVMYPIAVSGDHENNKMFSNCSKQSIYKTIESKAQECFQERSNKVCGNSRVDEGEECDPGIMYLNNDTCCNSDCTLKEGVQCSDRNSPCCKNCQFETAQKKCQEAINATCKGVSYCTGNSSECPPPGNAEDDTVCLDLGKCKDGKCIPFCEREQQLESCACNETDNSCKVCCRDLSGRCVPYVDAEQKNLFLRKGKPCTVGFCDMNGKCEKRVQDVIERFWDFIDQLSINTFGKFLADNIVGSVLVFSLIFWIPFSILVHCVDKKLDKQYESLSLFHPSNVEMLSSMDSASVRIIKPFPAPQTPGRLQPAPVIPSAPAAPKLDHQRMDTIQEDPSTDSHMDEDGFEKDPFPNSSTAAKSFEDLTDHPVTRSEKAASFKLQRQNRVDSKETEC
rCAG RNA binder = binders of r(CAG) RNA repeats, primary screen, biochemical, fluorescence. inhibition, % at 3 µM. AID 651821, 2012. r(CAG) RNA repeat, TO-PRO-1 dye displacement fluorescence. 370,000 compounds, 1.3% hits;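 active = inhibition above the plate cutoff, the mean of all test compounds on that plate plus 3 SD, cut at about 35% in these data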;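 note: 0% = DMSO alone and 100% = 100 µM mitoxantrone as full dye displacement; higher means more dye released from RNA so lower well fluorescence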
ADAM10 inh = human ADAM10 inhibitors, primary screen, biochemical, QFRET, HTS | recombinant ADAM10, EDANS/DABCYL FRET peptide cleavage, 3 h | Disintegrin and metalloproteinase domain-containing protein 10 (Homo sapiens), O14672 | 370,000 compounds, 0.62% hits | AID 720582, 2013 | inhibition, % at 7 µM;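 active = inhibition above a per-campaign cutoff equal to the mean of compounds falling between control-based bounds plus 3 SD, cut at about 20% in these data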;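 note: 0% = DMSO wells while the 100% control is not disclosed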
rCAG bind conf = small molecules binding CAG repeat RNA – biochemical, fluorescence, confirmation; inhibition, % at 3 µM; 4,300 compounds, 70% hits; shares compounds with rCAG RNA binder; r(CAG) RNA repeat, TO-PRO-1 dye displacement fluorescence;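 active = inhibition above a per-plate cutoff, the mean inhibition of sample wells plus 3 SD, cut at about 35% in these data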;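 note: loss of TO-PRO-1 fluorescence as compound displaces dye from 1x1 AA loop RNA; 0% = DMSO only wells and 100% = 100 µM mitoxantrone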
dCAG dye counter = displacement of TO-PRO-1 from CAG DNA duplex, counter-screen for rCAG RNA repeat binder project, biochemical, fluorescence, TO-PRO-1 dye, d(CAG) DNA oligo. 4,300 compounds, 94% hits. d(CAG) DNA oligo TO-PRO-1 dye displacement. shares compounds with rCAG RNA binder. inhibition, % at 3 µM;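 active = inhibition above its plate's cutoff, the mean test-well inhibition plus 3 SD, cut at about 4.8% in these data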;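 note: 0% = DNA dye mix with DMSO and 100% = 100 µM mitoxantrone; hits displace the dye from DNA and so lower well fluorescence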
Numbers without * were called inactive. Only some compounds are listed: those with a hit (about 7% of all), similar ones and a draw of the others.

How did Cc1ccc(C(=O)Nc2nc(=O)n(C(=O)c3ccccc3Cl)s2)cc1 do in these assays?
proKLK7 act: -1; GRIN3A LBD mod: -3; ADAM17 inh: 2; rCAG RNA binder: 48*; ADAM10 inh: -3; rCAG bind conf: 63*; dCAG dye counter: 17*

What do the screens show for `CCCCN1C[C@H](c2ccc(OC)cc2)[C@@H](CC(=O)Nc2ccc(OC)cc2)C1=O`?
proKLK7 act: 0; ADAM17 inh: -5; rCAG RNA binder: 3; ADAM10 inh: -18

Results for CCN1C(=O)S/C(=C/c2c(OCc3ccc(C(=O)O)cc3)ccc3ccccc23)C1=O ?
proKLK7 act: 0; AHR activator: 12; GRIN3A LBD mod: -2; ADAM17 inh: -3; rCAG RNA binder: 50*; ADAM10 inh: 5; rCAG bind conf: 67*; dCAG dye counter: 27*

Results for CCOC(=O)c1c(-c2ccc(C)c(C)c2)csc1NC(=O)C1CC=CCC1C(=O)O (stereo not given) ?
proKLK7 act: -1; AHR activator: 0; GRIN3A LBD mod: -5; ADAM17 inh: -7; rCAG RNA binder: 44*; ADAM10 inh: -11; rCAG bind conf: 58*; dCAG dye counter: 19*

What do the screens show for `Cc1ccc(S(=O)(=O)N2[C@@H](c3ccc(Br)cc3)C(C(=O)O)=CC[C@H]2c2cccc(Cl)c2)cc1`?
proKLK7 act: 0; AHR activator: 2; GRIN3A LBD mod: -8; ADAM17 inh: -1; rCAG RNA binder: 14; ADAM10 inh: -7

What do the screens show for `CCN(CC)S(=O)(=O)c1cc(C(=O)O)ccc1Cl`?
proKLK7 act: 0; AHR activator: 10; GRIN3A LBD mod: 0; ADAM17 inh: 1; rCAG RNA binder: 3; ADAM10 inh: 3

Results for CN1CCN(c2ccc(NC(=O)c3cccs3)cc2)CC1 ?
proKLK7 act: 1; AHR activator: 7; GRIN3A LBD mod: -6; ADAM17 inh: -2; rCAG RNA binder: 1; ADAM10 inh: -2

What do the screens show for `C[C@H](NC(=O)c1[nH]cnc1C(=O)Nc1cccc(Cl)c1)c1ccccc1`?
proKLK7 act: -2; AHR activator: 11; GRIN3A LBD mod: 6; ADAM17 inh: -1; rCAG RNA binder: 7; ADAM10 inh: 1

How did c1ccc(NN=C2c3ccccc3-c3ccccc32)cc1 do in these assays?
proKLK7 act: 1; GRIN3A LBD mod: 0; ADAM17 inh: 0; rCAG RNA binder: 15; ADAM10 inh: 1

How did CCN(CC)S(=O)(=O)c1cc(NS(=O)(=O)c2cccc(Cl)c2Cl)ccc1C do in these assays?
proKLK7 act: 1; AHR activator: 1; GRIN3A LBD mod: -5; ADAM17 inh: 0; rCAG RNA binder: 42*; ADAM10 inh: 9; rCAG bind conf: 41*; dCAG dye counter: 12*

Screening results from PubChem BioAssay.
